# Laboratory results: PMC4336329 (PLoS ONE, 2015)
# About 14,000 (4.5%) of roughly 310,000 compounds showed an effect of 50% or more. Effects have a minus sign here. What follows is part of a selection rich in strong results, with near analogues and random picks from the rest.
# Target: human ether-à-go-go-related gene (hERG) potassium channel (human, UniProt Q12809)
# Experiment: primary screen, population patch clamp on CHO cells stably expressing hERG; higher = less effect of the substance
# 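Note: peak tail current of the secondary pulse compared with the same well before compound.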
# Chain of human ether-à-go-go-related gene (hERG) potassium channel (Q12809 whole entry, looked up): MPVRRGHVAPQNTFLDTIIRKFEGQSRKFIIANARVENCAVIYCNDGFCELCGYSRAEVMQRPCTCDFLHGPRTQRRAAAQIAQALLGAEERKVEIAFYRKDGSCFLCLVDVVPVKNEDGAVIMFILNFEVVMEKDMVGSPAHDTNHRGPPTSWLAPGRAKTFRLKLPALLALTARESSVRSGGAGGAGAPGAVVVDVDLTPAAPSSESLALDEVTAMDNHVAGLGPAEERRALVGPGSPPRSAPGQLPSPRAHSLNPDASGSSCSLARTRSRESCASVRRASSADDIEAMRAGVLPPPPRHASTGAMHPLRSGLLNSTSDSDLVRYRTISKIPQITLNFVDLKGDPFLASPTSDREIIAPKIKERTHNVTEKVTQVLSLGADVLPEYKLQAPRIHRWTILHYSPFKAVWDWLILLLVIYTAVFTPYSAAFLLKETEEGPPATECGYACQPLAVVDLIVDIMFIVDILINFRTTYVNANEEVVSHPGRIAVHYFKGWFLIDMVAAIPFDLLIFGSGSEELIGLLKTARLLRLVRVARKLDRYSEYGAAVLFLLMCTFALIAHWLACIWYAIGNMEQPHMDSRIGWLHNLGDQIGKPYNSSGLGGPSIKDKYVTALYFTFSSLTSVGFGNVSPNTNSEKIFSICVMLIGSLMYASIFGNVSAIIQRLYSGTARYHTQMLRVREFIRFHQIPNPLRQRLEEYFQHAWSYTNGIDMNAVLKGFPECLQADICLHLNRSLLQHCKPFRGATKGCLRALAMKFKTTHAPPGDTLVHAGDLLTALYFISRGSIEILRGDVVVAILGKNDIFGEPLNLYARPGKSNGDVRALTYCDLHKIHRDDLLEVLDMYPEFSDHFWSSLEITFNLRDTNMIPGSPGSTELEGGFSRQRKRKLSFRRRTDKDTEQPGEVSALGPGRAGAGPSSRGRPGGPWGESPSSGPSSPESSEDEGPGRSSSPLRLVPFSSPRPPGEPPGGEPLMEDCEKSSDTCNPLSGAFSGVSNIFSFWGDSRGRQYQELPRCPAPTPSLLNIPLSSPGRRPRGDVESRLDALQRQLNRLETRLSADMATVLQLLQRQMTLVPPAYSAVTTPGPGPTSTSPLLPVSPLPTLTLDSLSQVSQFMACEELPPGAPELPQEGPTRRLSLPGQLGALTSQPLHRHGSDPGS
row,SMILES,"hERG current change (%, negative = inhibition) at 10uM"
1,CCOc1ccc(NC(=S)N2CCC(c3ccc(C)cc3)C2)cc1 (stereo not drawn),-6.63%
2,N#Cc1ccc(CN2CCN(C(=O)c3cc(Cl)c4c(c3)OCCO4)CC2)cc1,-67.7%
3,CCOCCNC(=O)c1ccccc1C(=O)NCCOCC,-11.1%
4,CCN(CC)c1ccc2c(c1)oc(=O)c1c(Cl)cc(=O)oc12,14.8%
5,CNC(=O)/C(C#N)=C/c1c(N2CCCCCC2)nc2ccccn2c1=O,10.2%
6,Br.COc1ccccc1OCC(=O)NN1Cc2ccccc2C1=N,1.99%
7,CCn1c(NCc2cc(OC)c(OC)c(OC)c2)nc2ccccc21.Cl,-25.3%
8,Cc1ccsc1/C=C1\C(=O)NC(=S)N(C)C1=O,15.3%
9,CN(CC(=O)Nc1ccc(F)c(F)c1F)C(=O)C1CSC2(C)CCC(=O)N12 (stereo not drawn),-5.92%
10,CC1CN(S(=O)(=O)c2cccc(C(=O)NCCCn3ccnc3)c2)CC(C)O1.Cl (stereo not drawn),6.18%
11,CC(=O)N(CCCCN1C(=O)c2ccccc2C1=O)c1ccc(C)cc1,-34.5%
12,O=C(Cc1ccc(F)cc1)NC1CCS(=O)(=O)C1 (stereo not drawn),9.36%
13,CC(Nc1nc(N2CCNCC2)nc2ccccc12)c1ccccc1 (stereo not drawn),-66.2%
14,CCOc1ccc(C(=O)N[C@H](C(=O)O)C(C)C)cc1,7.22%
15,CN(Cc1cccs1)c1ncnc2sccc12,-28.8%
16,O=C(CCS(=O)(=O)Cc1ccccc1)N1CCN(c2ccc([N+](=O)[O-])cc2)CC1,-81.6%
17,CCn1cc(C(=O)N2CCCC(C(=O)c3ccc4ccccc4c3)C2)cn1 (stereo not drawn),-18.1%
18,CCC(C)c1ccccc1OCCCN(C)Cc1ccccc1 (stereo not drawn),-27%
19,C/C(=N\NC(=S)Nc1c(C)cccc1C)c1cc2ccccc2o1,15.1%
20,CCn1nnc(NC(=O)C(C)(c2ccccc2)c2ccccc2)n1,-10.4%
21,CCc1cc(=O)oc2cc(OCC(=O)NCCCn3ccnc3)c(Cl)cc12,-28.5%

row,SMILES,"hERG current change (%, negative = inhibition) at 10uM"
1,O=C(CCCN1C(=O)/C(=C/c2cccs2)SC1=S)Nc1cc([N+](=O)[O-])ccc1O,21.1%
2,CC(=O)Nc1ccc(SCC(=O)Nc2oc(C)c3c(C)n[nH]c(=O)c23)cc1,8.72%
3,COc1ccc(NC(=S)N(Cc2cccnc2)Cc2ccco2)cc1,-24.5%
4,COc1ccc(CCNC(=O)c2cnc3ccccn3c2=O)cc1,-22.3%
5,CC(=O)c1cccc(NC(=O)C(C)OC(=O)c2cc(=O)[nH]c3ccccc23)c1 (stereo not drawn),-0.987%
6,Cc1ccc2oc(=O)c3cc(C(=O)NCCN4CCN(C)CC4)sc3c2c1,-18.2%
7,O=C(COc1ccccc1Cl)NCCNC(=O)c1cccnc1,-3.71%
8,CC1CCN(C(=S)c2ccc(O)cc2)CC1,-14.1%
9,CC(C)NC(=O)C1CCN(C(=O)c2cc3sccc3n2Cc2ccc(F)cc2)CC1,-3.2%
10,CN=C1SC(C(=O)O)CC(=O)N1C (stereo not drawn),19.1%
11,O=C(CN1C(=O)COCC1=O)N1CCOCC1,3.2%
12,Cc1cc(-c2nnc3n2N=C(c2ccc(F)cc2)CS3)n[nH]1,-60.3%
13,O=[N+]([O-])c1ccc(O)c(/C=N/n2cnc3ccccc32)c1,19.2%
14,O=C(CN1C(=O)c2ccccc2C1=O)NN1C(=O)c2ccccc2C1=O,1.18%
15,CCOC(=O)CNC(=O)Cn1cnc2c(nnn2-c2cccc(OC)c2)c1=O,17.5%
16,CNC(=O)c1csc(-c2ccc(Cl)cc2)n1,-4.29%
17,COc1cccc(CN2CCCC(C(=O)c3ccc4c(c3)OCO4)C2)c1OC (stereo not drawn),-63.3%
18,COc1ccc(CNCCC(c2ccc(OC)cc2)c2ccccc2OC)cc1 (stereo not drawn),-74.2%
19,O=C(CN1CCCCC1)N1CCCc2c1c(=O)oc1ccc(OCc3ccccc3)cc21,-54.6%
20,O=C(CN1CCN(S(=O)(=O)c2ccc(Cl)cc2)CC1)NC1CC1,1.82%
21,CCCCSCCCNC(=O)CCCN1C(=O)c2ccccc2Sc2ncccc21,-27.6%

row,SMILES,"hERG current change (%, negative = inhibition) at 10uM"
1,COc1ccc(NC(=O)CCC(=O)Nc2cc(OC)c(NC(=O)c3ccco3)cc2OC)c(OC)c1,20.4%
2,CCOCCCNC(=O)c1cc(Sc2ccc(F)cc2)nc2ccccc12,-12.4%
3,Cc1cccc(Nc2ccccc2C(=O)O)c1C,2.88%
4,CCCNC(=O)CS(=O)(=O)Cc1nc(-c2cccc(OC)c2)oc1C,-70%
5,O=C(O)c1ccc(S(=O)(=O)N2CCCc3ccccc32)cc1,19.7%
6,O=C(Nc1ccc([N+](=O)[O-])cc1)/C(=C/c1cccc([N+](=O)[O-])c1)NC(=O)C1CCCCC1,-69%
7,O=C1c2ccccc2C(=O)N1CCCCN(C(=O)c1cccc([N+](=O)[O-])c1)c1ccc(Cl)cc1,-7.96%
8,CCN(CC)C(=O)CSc1nc2c(sc(=S)n2CC)c(=O)n1-c1ccccc1,-66.9%
9,O=C(N/N=C/c1ccc(N2CCOCC2)cc1)c1ccc(NS(=O)(=O)c2cccs2)cc1,9.69%
10,COC(=O)c1ccc(C)c(NC(=O)C2CC(=O)N(C3CCCC(C)C3C)C2)c1 (stereo not drawn),-11.5%
11,CN(CC1CCN(CCc2cccc(C(F)(F)F)c2)CC1)C(=O)c1ccccc1,-68.5%
12,COC(=O)c1cccc(-c2ccc(/C=N/N3C(=O)C4C5C=CC(C6CC56)C4C3=O)o2)c1 (stereo not drawn),-8.32%
13,O=C(NC1CCN(Cc2ccccc2)CC1)c1cncc(Br)c1,-64.1%
14,COc1ccc(CCN(Cc2cccs2)S(=O)(=O)c2ccc(-n3cnnn3)c(OC)c2)cc1OC,10.4%
15,OC(COc1cc(Cl)c(Cl)cc1Cl)CN1CCN(c2ncccn2)CC1 (stereo not drawn),-11.3%
16,COc1cc(C(=O)Nc2ccc(S(=O)(=O)N3CCc4ccccc43)cc2)cc(OC)c1OC,-4.14%
17,CCCCN1C(Nc2ccccc2)=NC[C@@H]1CC(C)C,-34.5%
18,CS(=O)(=O)c1ccc(N2CCN(C3CC(=O)NC3=O)CC2)cc1 (stereo not drawn),13.1%
19,CCCCNC(=S)N(C)/N=C/c1ccc(F)cc1,-8.72%
20,CCOc1cccc(C2C(C(=O)c3ccc(C)o3)=C(O)C(=O)N2c2nccs2)c1 (stereo not drawn),0.752%
21,S=C(NCc1ccccc1)N1CCN(Cc2ccc3c(c2)OCO3)CC1,-16.7%
